The full ranking holds about 33,000 sequences; the median of “E-score (-0.5 to 0.5)” is about -0.0059, and the highest 2% start at about 0.26. The sample holds the highest values, similar sequences and a random draw of the others, so the mix is not that of the screen.
The sequences below were run against T1, Cin5 (UniProt P40917) (assay: PBM E-score (8-mer binding enrichment) (E-score (-0.5 to 0.5)); higher = stronger / more preferred TF binding). Settings: protein concentration: 100 nM; construct: GST-full length.
T1 sequence: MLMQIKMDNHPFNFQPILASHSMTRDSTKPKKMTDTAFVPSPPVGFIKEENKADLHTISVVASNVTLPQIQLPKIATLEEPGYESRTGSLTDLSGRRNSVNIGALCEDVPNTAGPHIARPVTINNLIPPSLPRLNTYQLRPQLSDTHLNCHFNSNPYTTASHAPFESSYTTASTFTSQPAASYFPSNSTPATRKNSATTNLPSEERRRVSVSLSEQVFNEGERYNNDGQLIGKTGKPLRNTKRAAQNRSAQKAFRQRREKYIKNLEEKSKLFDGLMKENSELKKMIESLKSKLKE
Description: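 Universal 'all 10-mer' protein binding microarrays (Agilent AMADID 015681) probed with GST-tagged S. cerevisiae TFs (full-length or DBD) made by in vitro transcription/translation (PURExpress), about 100-200 nM. Bound TF was detected with fluorescent anti-GST. Each ungapped 8-mer (which stands for itself and its reverse complement) is scored by the PBM enrichment score (E-score), a modified Wilcoxon-Mann-Whitney statistic from -0.5 to +0.5, computed with the Universal PBM Analysis Suite. Scale: above 0.35 generally sequence-specific binding.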

Sequence	PBM E-score
GGGACACC	-0.238
AATCAAAC	0.326
GACTGAAA	-0.0204
ACTGCCCC	-0.125
CCCACCCG	0.293
ACCAAGAT	0.146
CGCTTACA	0.315
CAACATAA	0.286
AAGTTGTA	0.178
AAATATTA	0.315
AATACGTG	-0.0461
CAGCTCCC	-0.305
AATGCTTA	0.276
CGCTTTTC	-0.0646
AAGTAATC	0.339
AAGCTTAA	0.164
AAGGTGAA	-0.0511
AATCATCC	0.227
GTAAATTA	0.192
CATCGATG	0.0124
CTTACCGA	0.0713
ATCAACGA	0.0637
CGTGTTGA	-0.0277
ATTATAAT	0.265
CCATTATC	0.0699

Sequence	PBM E-score
GTATTAAA	0.149
GCTCCGCA	-0.16
GTTCGACA	0.0859
CTTTGCGC	0.123
CGGAATCA	0.27
TAAATGTA	0.191
CAATAATC	0.233
AGAGACTC	-0.0094
ACATAGAG	-0.0918
GCATAAGC	0.276
AGGTAATC	0.313
GCGCATTA	0.147
AGCGATTA	0.127
CATGCACA	0.156
AGGGCCAC	-0.194
ATTATCAA	0.274
CATAACAA	0.252
GCGATTAC	0.264
GAAATATA	0.287
GGTAACCA	-0.151
ACACGTAA	0.3
ACTATAAT	0.27
GTTGAGTA	0.0846
ATGTGAGC	-0.0106
GTATATAA	0.222

Sequence	PBM E-score
CTACTAAA	-0.0525
GGTAATAC	0.168
CTCTTATC	0.192
CACCTTGA	0.00105
AGAAGCTG	-0.049
ATCACGTC	0.186
GAACGTAA	0.297
CATACATA	0.213
GTAACGTA	0.129
GAAGATTA	0.197
TAACATAA	0.317
ACTGCCCT	-0.0972
GCCTGATA	-0.0274
CTTGCTTA	0.229
AAATCATA	0.198
GATGACAC	0.0142
TGCTGCCA	-0.0641
CCCAAGGC	-0.0737
AATGCATA	0.116
CAATAACA	0.193
CGACATCA	0.137
CCCCTCGA	0.0859
CCATATGA	-0.0136
ACTAATTC	0.204
AGGCTAAT	0.0863

Sequence	PBM E-score
AGATATGC	0.0698
CACATACA	9e-05
ATAATTAT	0.341
CACCAGCG	-0.0689
CCCACCCA	0.21
CCGCTTAA	0.103
GGAACCAC	-0.0344
CCAGCAAG	-0.182
CCCGATAG	-0.0593
AAAACGGA	0.0411
CAGTTGCA	-0.123
CATTCTGG	0.0333
CCTACAGG	-0.33
GCCTCAAA	0.0112
GAATTATC	0.145
AGTAAGCG	0.354
CTTATTAA	0.299
CGCATCGC	-0.195
CCTTATCA	0.0994
CTGATGTA	0.266
TGATAAAA	0.0968
GACGTCAC	0.00326
AATAATGC	0.145
CCTGCAAG	-0.215
GTGAGATA	0.164

Sequence	PBM E-score
AAAGTGAA	0.258
ATCCCGCA	0.135
AATTCGCT	0.325
ATAAGCGA	0.267
AATCAAAT	0.176
TTAACTAA	0.343
GATGTAAA	0.13
GGCCATAA	0.0497
TCAATCAA	0.173
TAAAATAA	0.141
GCAACTCA	0.00079
CTGGGACC	-0.316
AGCCACCT	-0.192
GAGGTTAA	-0.0963
ATACAATC	0.162
GAATCAAA	0.142
ATATAGAT	0.207
CTATAAGA	0.0762
GGCGGGTA	-0.194
CCGTAAAC	0.072
ATACGCAA	0.217
CCTTGTTA	-0.0571
GAACGGAA	0.176
AACACTCA	0.182
CGCGCTAC	0.029

Sequence	PBM E-score
ACTACTAA	0.177
AAATGATG	0.207
ATAATACA	0.35
CTGCAAAC	-0.149
AGTCTTAT	0.158
ATTACCAA	0.27
CTATCATA	0.21
AGTGATTA	0.275
GGAATCCA	0.0132
CGTGATTC	-0.0445
CTTCAGTA	0.0297
ACGATTAG	0.158
CTATCGAA	0.0827
AGACAATG	-0.00251
GAGGTGCA	-0.0183
ACGCATAA	0.0967
GACATACA	0.314
GATAAGCC	0.0299
ATACGTAC	-0.0222
CTATTTTC	0.0963
CTGTCATA	0.0932
CACTCGGG	-0.117
AGGCATAC	0.0609
AGCCCCAG	-0.0735
CCTTCTGC	-0.126

Sequence	PBM E-score
CGACATAC	0.104
CAAGCCTA	-0.16
GGGTCACC	-0.297
TCGTAAGA	-0.00999
TGTATAAA	0.114
AACTTGCG	-0.0652
ATAGTAGA	0.139
GAATCCTA	0.0175
AGGTATCC	0.0225
CAATAGGC	-0.0915
AGTAATCC	0.243
CAATTATG	0.141
ATTACATG	0.297
ATAAATCA	0.185
AACATACT	0.0533
CATATATC	0.102
ATAGCTAA	0.0506
ACTCCTAA	0.00319
AACCCGAC	0.0291
AATATTTA	0.217
CAATCAAA	0.151
CTTACCTC	-0.0461

Source: the supplement of paper PMC3334620
